Experimental data published in PubChem BioAssay (Tox21).
Values joined by “and” are separate entries in the source; they are usually repeats but may differ in a detail not shown here. Equal values may be shown once. Inconclusive results are not listed. A call without a number means that no potency is given here. Some structures have more than one record in an assay (separate samples or runs), and their calls can disagree. Active and inactive are the calls of the source. Unless noted, the call rests on the fitted dose curve; in most records, active means well fitted curve in the direction sought with a large enough effect in the repeat runs; inconclusive means weak or mixed curves; inactive means no such curve, though single readings can be large; an effect the other way counts as inactive or inconclusive.

How the values were obtained:
[1] = biological target: Retinoic acid receptor RXR-alpha (Homo sapiens) (UniProt P19793); assay: qHTS assay to identify small molecule agonists of the RXR signaling pathway (AID 1159527; calls by dose curve; further: nearly all actives have a fitted effect of over 35% in size; further: potency means the concentration at half of the fitted maximal effect)
Chain of Retinoic acid receptor RXR-alpha (Homo sapiens) (P19793 whole entry, looked up): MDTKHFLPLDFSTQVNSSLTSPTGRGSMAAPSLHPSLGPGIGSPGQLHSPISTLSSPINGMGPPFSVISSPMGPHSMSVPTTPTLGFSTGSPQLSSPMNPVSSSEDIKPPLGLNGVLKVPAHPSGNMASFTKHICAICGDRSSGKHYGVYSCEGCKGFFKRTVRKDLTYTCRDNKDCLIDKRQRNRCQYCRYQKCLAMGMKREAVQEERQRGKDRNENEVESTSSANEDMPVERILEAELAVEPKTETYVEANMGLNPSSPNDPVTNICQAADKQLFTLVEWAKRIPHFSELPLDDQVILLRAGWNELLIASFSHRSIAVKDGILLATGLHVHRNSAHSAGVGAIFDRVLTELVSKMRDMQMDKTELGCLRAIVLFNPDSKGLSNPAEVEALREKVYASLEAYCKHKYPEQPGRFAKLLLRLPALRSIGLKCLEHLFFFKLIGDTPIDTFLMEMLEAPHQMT
In short: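 Reporter activation is measured as beta-lactamase activity via FRET substrate cleavage (emission 460/530 nm) in HEK 293T cells expressing an RXR-alpha-driven bla construct, following 16 hr compound exposure at 37 C.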

[2] = qHTS assay to identify small molecule agonists of the RXR signaling pathway - cell viability counter screen (AID 1159529); further: series mostly up to about 77 µM; nearly all actives have a fitted effect of over 50% in size
In short: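 Tox21 10K compounds were tested for cytotoxicity against GeneBLAzer RXR-alpha HEK 293T cells grown in 2% charcoal-stripped FBS. Exposure lasted 16 hr at 37 C, 5% CO2; viability read by CellTiter-Glo luminescence.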

[3] = qHTS assay to identify small molecule antagonists of the retinoid acid receptor (RAR) signaling pathway - cell viability counter screen (AID 1159551); further: nearly all actives have a fitted effect of over 35% in size
In short: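 C3RL4 RARE-luciferase line; cpds + retinol 1 uM final, 6 h, 37 C/5% CO2; CellTiter-Glo ATP luminescence, 30 min RT.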

[4] = qHTS assay to identify small molecule antagonists of the estrogen related receptor (ERR) signaling pathway from Tox21 library - cell viability counter screen (AID 1224834); further: nearly all actives have a fitted effect of over 30% in size; further: potency means the concentration at half of the fitted maximal effect
In short: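 Multiplexed viability counter screen in ERR cells: 17.5 h compound exposure at 37 C, CellTiter-Fluor added, 30 min at 37 C/5% CO2, fluorescence read.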

[5] = biological target: Luciferin 4-monooxygenase (Photinus pyralis) (UniProt P08659); assay: qHTS assay to identify small molecule inhibitors of firefly luciferase (AID 1224835); further: nearly all actives have a fitted effect of over 25% in size; further: potency means the concentration at half of the fitted maximal effect
Chain of Luciferin 4-monooxygenase (Photinus pyralis) (P08659 whole entry, looked up): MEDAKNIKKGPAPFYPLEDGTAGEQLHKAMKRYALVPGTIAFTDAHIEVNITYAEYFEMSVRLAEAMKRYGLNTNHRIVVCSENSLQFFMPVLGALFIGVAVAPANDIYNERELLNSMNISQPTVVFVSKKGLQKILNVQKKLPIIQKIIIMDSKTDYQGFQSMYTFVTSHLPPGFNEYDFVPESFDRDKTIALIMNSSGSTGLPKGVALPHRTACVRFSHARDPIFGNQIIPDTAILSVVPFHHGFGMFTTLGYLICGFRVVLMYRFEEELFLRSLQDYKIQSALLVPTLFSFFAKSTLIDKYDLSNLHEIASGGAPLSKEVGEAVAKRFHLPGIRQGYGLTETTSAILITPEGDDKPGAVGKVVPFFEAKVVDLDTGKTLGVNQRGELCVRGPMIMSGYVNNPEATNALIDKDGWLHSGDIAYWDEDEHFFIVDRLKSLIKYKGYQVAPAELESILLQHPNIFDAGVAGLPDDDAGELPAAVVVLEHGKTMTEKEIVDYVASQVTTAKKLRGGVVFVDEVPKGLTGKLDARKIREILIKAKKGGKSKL
In short: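 Biochemical qHTS: compounds run as interplate titrations against purified firefly enzyme, with D-luciferin and ATP each at its KM concentration. Light output recorded by CCD imaging.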

[6] = qHTS assay to identify small molecule agonists of the constitutive androstane receptor (CAR) signaling pathway - cell viability counter screen (AID 1224836); further: series mostly up to about 92 µM; nearly all actives have a fitted effect of over 45% in size
In short: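 Fluorescence from CellTiter-Fluor indicates live cells after 23 h exposure. The human hepatoma line expresses hCAR and a CYP2B6-2.2kb reporter. Incubation medium contains 0.75 uM PK11195 (final).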

[7] = qHTS assay to identify small molecule antagonists of the constitutive androstane receptor (CAR) signaling pathway - cell viability counter screen (AID 1224837); further: series mostly up to about 92 µM; nearly all actives have a fitted effect of over 45% in size
In short: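 Read-out: CellTiter-Fluor fluorescence after 23 hr at 37 C/5% CO2. Cells: HepG2 double-stable for hCAR and CYP2B6-2.2kb. Compounds tested at 15 concentrations in the presence of CITCO, final concentration 50 nM.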

[8] = biological target: Nuclear receptor subfamily 1 group I member 3 (Homo sapiens) (UniProt Q14994); assay: qHTS assay to identify small molecule antagonists of the constitutive androstane receptor (CAR) signaling pathway (AID 1224838);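 further: HepG2 cells stably expressing hCAR with CYP2B6 luciferase reporter stimulated by CITCO; nearly all actives have a fitted effect of over 40% in size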; further: potency means the concentration at half of the fitted maximal effect
Chain of Nuclear receptor subfamily 1 group I member 3 (Homo sapiens) (Q14994 whole entry, looked up): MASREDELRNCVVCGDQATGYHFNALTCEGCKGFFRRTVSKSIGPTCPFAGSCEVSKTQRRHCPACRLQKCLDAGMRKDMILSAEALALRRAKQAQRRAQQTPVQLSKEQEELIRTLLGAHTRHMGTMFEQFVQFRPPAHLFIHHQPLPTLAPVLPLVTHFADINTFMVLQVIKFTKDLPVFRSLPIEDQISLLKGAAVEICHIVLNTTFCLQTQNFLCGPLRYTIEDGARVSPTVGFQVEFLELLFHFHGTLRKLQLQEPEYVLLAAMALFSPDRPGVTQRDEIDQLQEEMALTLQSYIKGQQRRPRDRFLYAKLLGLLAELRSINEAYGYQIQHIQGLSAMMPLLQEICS
In short: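 Read-out: ONE-Glo luciferase luminescence after 30 min at room temperature. HepG2-CYP2B6-hCAR double-stable cells, compounds in 15-point titration plus 50 nM CITCO final, 24 h at 37 C/5% CO2.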

[9] = biological target: Nuclear receptor subfamily 1 group I member 3 (Homo sapiens) (UniProt Q14994); assay: qHTS assay to identify small molecule agonists of the constitutive androstane receptor (CAR) signaling pathway (AID 1224839); further: nearly all actives have a fitted effect of over 15% in size; further: potency means the concentration at half of the fitted maximal effect
In short: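 Stable hCAR/CYP2B6-2.2kb HepG2 line in DMEM with 10% FBS; compounds (15 concentrations) and 0.75 uM PK11195 final, 24 h at 37 C/5% CO2, then ONE-Glo luminescence after 30 min.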

[10] = qHTS assay to identify small molecule antagonists of the estrogen related receptor signaling pathway with the pleiotropic PPARgamma coactivator (PGC) from Tox21 10K library - cell viability counter screen (AID 1224840; active means well fitted cell-killing curve with a large enough effect in the repeat runs, not every such curve was filed as active; further: nearly all actives have a fitted effect of over 40% in size; further: potency means the concentration at half of the fitted maximal effect)
In short: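 Fluorescence read-out of CellTiter-Fluor viability reagent, added after cells had been exposed to compound in DMSO for 17.5 h at 37 C; 30 min development at 37 C/5% CO2. Cells: PGC/ERR line, 2,000/well.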

[11] = qHTS assay to identify small molecule agonists of the retinoic acid receptor (RAR) signaling pathway (AID 1159553); further: potency means the concentration at half of the fitted maximal effect
In short: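 RARE-luc C3RL4 cells; overnight attachment 37 C/5% CO2; compound (DMSO) 6 hr; luciferase reagent, 30 min RT; luminescence read-out.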

[12] = qHTS assay to identify small molecule antagonists of the estrogen related receptor signaling pathway with the pleiotropic PPARgamma coactivator (PGC) from Tox21 10K library (AID 1224841; call rule not given here; further: actives are mostly falling curves and most rising ones were filed inactive; nearly all actives have a fitted effect of over 50% in size; further: potency means the concentration at half of the fitted maximal effect)
In short: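 Luminescence read-out (One-Glo luciferase reagent, 30 min at room temperature) from PGC/ERR cells exposed to DMSO-dissolved test compounds for 18 h at 37 C; cells, 2,000 per well, had been preincubated 6 h before compound transfer.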

[13] = qHTS assay to identify small molecule agonists of the estrogen related receptor signaling pathway with the pleiotropic PPARgamma coactivator (PGC) from Tox21 10K library (AID 1224842); further: nearly all actives have a fitted effect of over 15% in size
In short: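 PGC/ERR reporter cell line, 2,000 cells per well, incubated 6 h at 37 C before 23 nL compound in DMSO was added. After 18 h at 37 C, One-Glo luminescence read following 30 min at room temperature.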

[14] = qHTS assay to identify small molecule antagonists of the retinoic acid receptor (RAR) signaling pathway (AID 1159552; further: nearly all actives have a fitted effect of over 50% in size)
In short: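 Overnight-plated C3RL4 reporter cells get compound, then retinol to 1 uM final; plates sit 6 hr at 37 C, 5% CO2. A luciferase reagent is added and light output recorded after 30 min at room temperature.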

SMILES	Potency [1]	outcome [2]	outcome [3]	Potency [4]	Potency [5]	Potency [6]	Potency [7]	Potency [8]	Potency [9]	Potency [10]	Potency [11]	Potency [12]	Potency [13]	Potency [14]
CC(C)CCCCCCOC(=O)c1ccccc1C(=O)OCCCCCCC(C)C	inactive	inactive	inactive	inactive	inactive	inactive	inactive	inactive	inactive	inactive	–	–	–	–
O=C(O)C(Br)Br	inactive	inactive	inactive	inactive	inactive	inactive	inactive	inactive	inactive	inactive	–	–	–	–
CC12CC1(C)C(=O)N(c1cc(Cl)cc(Cl)c1)C2=O (configuration not stated)	inactive	inactive	inactive	inactive	inactive	inactive	inactive	inactive	inactive	inactive	–	–	–	–
Cc1ccccc1N	inactive	inactive	inactive	inactive	inactive	inactive	inactive	inactive	inactive	inactive	–	–	–	–
Nc1ccc(N)cc1	inactive	inactive	inactive	30.8 µM (active) and 30.6 µM (active) and inactive	40.1 µM (active) and 35.6 µM (active)	–	–	inactive	21.8 µM (active) and 21.7 µM (active) and inactive	inactive	34.4 µM (active) and 23.7 µM (active)	–	–	–
CCCCCCCCCCCCCCCCCC(=O)O	inactive	inactive	inactive	inactive	70.5 µM (active) and inactive	inactive	inactive	–	–	inactive	inactive	–	–	–
Nc1cccc(Cl)c1	inactive	inactive	inactive	inactive	inactive	inactive	inactive	inactive	inactive	inactive	–	inactive	inactive	–
CC(=O)/C=C/c1ccccc1	inactive	inactive	inactive	inactive	inactive	inactive	inactive	inactive	inactive	inactive	–	–	–	–
Nc1ccc([As](=O)(O)O)cc1	inactive	inactive	inactive	inactive	inactive	inactive	inactive	inactive	inactive	inactive	–	–	–	–
C=CC(=O)OCCCCCC(C)C	inactive	inactive	inactive	inactive	inactive	inactive	inactive	–	–	inactive	inactive	–	–	–
CCCOC(=O)c1ccccc1C(=O)OCCC	inactive	inactive	inactive	inactive	inactive	inactive	inactive	–	–	inactive	–	–	–	–
CCNc1nc(Cl)nc(NC(C)C)n1	inactive	inactive	inactive	inactive	inactive	inactive	inactive	–	–	inactive	–	inactive	inactive	–
O=C(O)C1C(C(=O)O)C2(Cl)C(Cl)=C(Cl)C1(Cl)C2(Cl)Cl (configuration not stated)	inactive	inactive	inactive	inactive	inactive	inactive	inactive	inactive	inactive	inactive	–	–	–	–
CCOP(=S)(OCC)Oc1cc(C)nc(C(C)C)n1	inactive	inactive	inactive	inactive	inactive	inactive	inactive	inactive	inactive	inactive	–	–	–	–
O=C(O)COc1ccccc1	inactive	inactive	inactive	inactive	inactive	inactive	inactive	inactive	inactive	inactive	–	–	–	–
C[C@]12CC[C@H](O)CC1=CC[C@@H]1[C@@H]2CC[C@]2(C)C(=O)CC[C@@H]12	–	inactive	inactive	inactive	inactive	inactive	inactive	inactive	inactive	inactive	inactive	–	–	inactive
Sc1ccccc1	–	inactive	inactive	inactive	inactive	inactive	inactive	62 µM (active) and inactive	inactive	inactive	–	–	–	–
c1ccc2c(c1)CCCC2	inactive	inactive	inactive	inactive	inactive	inactive	inactive	inactive	inactive	inactive	–	–	–	–
O=[N+]([O-])c1cc([As](=O)(O)O)ccc1O	inactive	inactive	inactive	60.7 µM (active)	inactive	inactive	inactive	–	–	inactive	inactive	inactive	inactive	–
C=C(C)C(=O)OCC(CC)CCCC (configuration not stated)	inactive	inactive	inactive	55.5 µM (active) and inactive	inactive	inactive	inactive	–	–	39.3 µM (active) and inactive	inactive	31.2 µM (active) and inactive	inactive	–
OCc1ccco1	inactive and 5.49 µM (active)	inactive	inactive	inactive	inactive	inactive	inactive	inactive	inactive	inactive	–	inactive	inactive	–
O=[N+]([O-])c1ccc(Cl)cc1	inactive	inactive	inactive	inactive	inactive	inactive	inactive	–	–	inactive	–	–	–	–
NNc1ccccc1	inactive	inactive	inactive	–	inactive	inactive	inactive	inactive	48 µM (active) and 68.5 µM (active)	inactive	–	–	–	–
Nc1nc(N)nc(NC2CC2)n1	inactive	inactive	inactive	inactive	inactive	inactive	inactive	–	–	inactive	inactive	inactive	inactive	–
O=C(O)CCCc1ccc(N(CCCl)CCCl)cc1	inactive	inactive	inactive	inactive	inactive	inactive	inactive	–	–	inactive	–	–	–	–
